Screening data as filed in PubChem.
NPC1 promoter act – activators of NPC1 promoter; Huh7 NPC1 promoter luciferase reporter, 24 h; Potency, µM (top dose mostly 9.22 µM), for inactives: at the highest dose activation, actives largely listed as activators; hit rate 2.4% among 320,000; AID 485313; further: % of control where 0% means no effect; nearly all actives have a fitted effect of over 60% in size
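Luminescence from an NPC1 promoter-driven luciferase reporter in stably transfected Huh7 cells was measured after 24 h compound treatment at 37 °C, followed by 10 min ambient incubation with luciferase detection reagent.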
SMN2 splice enh – SMN2 splice variant enhancement | HEK293 SMN2-luciferase splicing reporter, luminescence, 30-36 h | Potency, µM (top dose mostly 46.1 µM), without a hit: at the highest dose activity change, positive = activation, usual class: activators | hit rate 2.8% among 210,000 | AID 1458; further: % of control where 0% means no effect; nearly all actives have a fitted effect of over 55% in size
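qHTS luciferase splicing reporter: luminescence rises when SMN2 exon 7 is included in transfected HEK293 cells. Compound exposure lasted 30-36 h at 37C, with 4.5 mM final sodium butyrate as control, followed by a ONE-Glo read.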
KinaseGlo FLuc – Kinase-Glo luciferase inhibition (counter-screen). Q27757. Kinase-Glo luciferase, ATP luminescence, 8 min. Potency, µM (titrated, usually from 38.3 µM), inactives show at the highest dose activity change, negative = inhibition, actives largely listed as inhibitors. hit rate 0.28% among 200,000. AID 1379; further: on the % scale 0 is the no-effect control and ±100 the full control effect; nearly all actives have a fitted effect of over 60% in size
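Kinase-Glo luciferase light output from ATP and luciferin was measured with 10 uM ATP, within the enzyme's linear range. Buffer: 50 mM imidazole pH 7.2, 50 mM KCl, 7 mM MgCl2, 0.01% Tween 20, 0.05% BSA; luminescence read after 8 min at ambient temperature.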
Rab9 prom act – Rab9 promoter activation | AID 485297 | hit rate 2.8% among 320,000 | Huh7 Rab9 promoter-luciferase reporter, luminescence, 24 h | Potency, µM (highest dose often 9.22 µM), for the others: at the highest dose activation, negative = inhibition, actives largely listed as activators; further: % of control where 0% means no effect; nearly all actives have a fitted effect of over 60% in size
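Promoter activation is measured as luciferase luminescence in Huh7 cells stably transfected with a Rab9 promoter–luciferase construct, following 24 h compound exposure at 37 °C and 10 min reagent incubation at ambient temperature.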
FLuc modulator – inhibits or activates purified firefly luciferase, miR-21 counter-screen. Potency, µM (titrated, usually from 57.5 µM), without a hit: top-dose activity change, negative = inhibition, actives largely listed as inhibitors. purified FLuc, Km substrates, luminescence inhibition. hit rate 6.9% among 360,000;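 further: plate controls were vehicle for no effect and reference inhibitor for full effect; nearly all actives have a fitted effect of over 55% in size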
Target sequence (P08659 whole entry, looked up): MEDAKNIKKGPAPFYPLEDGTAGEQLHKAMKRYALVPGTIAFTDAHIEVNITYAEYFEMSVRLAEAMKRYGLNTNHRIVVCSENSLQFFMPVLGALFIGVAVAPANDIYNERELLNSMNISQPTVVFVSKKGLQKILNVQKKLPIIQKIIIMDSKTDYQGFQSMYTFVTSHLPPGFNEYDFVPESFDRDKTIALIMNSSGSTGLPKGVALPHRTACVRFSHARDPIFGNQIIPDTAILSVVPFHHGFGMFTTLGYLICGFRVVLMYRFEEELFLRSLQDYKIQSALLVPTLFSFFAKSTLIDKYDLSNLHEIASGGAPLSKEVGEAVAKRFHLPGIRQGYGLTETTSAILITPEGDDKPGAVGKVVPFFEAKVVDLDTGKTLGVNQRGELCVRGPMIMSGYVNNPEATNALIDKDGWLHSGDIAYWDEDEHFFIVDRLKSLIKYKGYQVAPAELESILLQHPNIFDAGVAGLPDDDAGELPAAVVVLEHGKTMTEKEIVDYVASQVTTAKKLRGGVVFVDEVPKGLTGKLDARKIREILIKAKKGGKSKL
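Purified P. pyralis luciferase, 10 nM final, with Km-level 10 uM D-luciferin and 10 uM ATP in 50 mM Tris acetate pH 7.5, 10 mM Mg acetate, 0.01% Tween-20, 0.05% BSA; 6-point qHTS titration about 60 µM downward; luminescence read.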
* marks the source's active call; other numbers are inactive results; ? = inconclusive; · = no result shown; [ ] = another dose, or the depositor's remark. Rows were chosen to be rich in hits. Some 7.3% of all compounds tested hit in one or more screens of this group. The call rests on the fitted dose curve; in most records, active means well fitted curve in the direction sought with a large enough effect; inconclusive means small, poorly fitted or top-dose-only effect, or another doubt; inactive means no such curve, though single readings can be large; an effect the other way counts as inactive or inconclusive. Potency means the concentration at half of the fitted maximal effect.

SMILES	NPC1 promoter act	SMN2 splice enh	KinaseGlo FLuc	Rab9 prom act	FLuc modulator
O=C(CC(Nc1ccccc1)C(=O)O)c1ccccc1 (centres undefined)	3.16µM*	12.6µM*	?	2.82µM*	0.849µM*
COc1ccc2nc(NC(=O)CSc3nnc(-c4ccoc4C)n3C)sc2c1	2.82µM*	?	-7.2%	3.55µM*	2.69µM*
C/C=C/C(=O)Nc1nnc(C2CCCCC2)s1	-4.1%	·	-1.7%	0.6%	26.9µM*
CCOC(=O)Cc1ccc(NC(=O)N2CCC(CN3CCC(C)CC3)CC2)cc1	·	·	·	·	-6.4%
CCCCc1nc2ccccc2n2c(-c3ccc(OC)cc3)c3c(=O)n(C)c(=O)n(C)c3c12	·	7.9%	·	·	-1.6%
COC(=O)c1ccc(CSc2ncnc3c2nnn3-c2ccc(OC)cc2)o1	11.6%	-1.0%	-0.3%	-3.5%	21.3µM*
Cc1cc(N)c2cc(OCCOc3ccc4nc(C)cc(N)c4c3)ccc2n1	·	-9.3%[9.22 µM]	-2.7%[7.66 µM]	·	·
COc1ccc(/C=N/NC(=O)c2ccccc2O)cc1CSc1ccccn1	1.2%	2.8%	-0.5%	-9.6%	19µM*
CCOc1ccc(C(c2c(O)cc(C)n(Cc3ccco3)c2=O)N2CCCCC2)cc1 (centres undefined)	·	·	·	·	-17.9%
COc1ccc2c(c1)O[C@H](c1ccc3c(c1)OCO3)[C@@H](OC(=O)NCc1ccc3c(c1)OCO3)C2=O	·	-8.6%	0.7%	·	·
CC(C)(C)c1ccc(C(=O)/C=C2\NC(=O)CS2)cc1	0.398µM*	3.16µM*	-7.6%	0.631µM*	0.301µM*
CC(=O)N(C)c1ccc(N=Nc2c(C)[nH]n(C(N)=S)c2=O)cc1	0.631µM*	3.16µM*	-0.1%	0.447µM*	2.69µM*
COc1ccc(/C=N/NC(=O)CSc2ccccc2)cc1OC	2.4%	22.2%	-1.9%	-6.3%	12µM*
CCN(C(=O)Cn1cc(S(=O)(=O)Cc2ccccc2Cl)c2ccccc21)c1ccccc1	·	·	·	·	-2.2%
O=C(N/N=C/c1cc(Cl)cc([N+](=O)[O-])c1O)c1cc(-c2ccccn2)nc2ccccc12	-4.8%	·	·	-16.3%	21.3µM*
COc1cc(OC)c(NC(=O)N2CCCn3nc(C)cc32)cc1Cl	·	·	·	·	-1.6%
CCOc1ccc2nc(N3C(=O)CNC3=S)sc2c1	0.708µM*	·	·	0.562µM*	0.849µM*
CCc1ccc(OCCCC(=O)NCc2ccccc2)cc1	-2.2%	8.7%	0.7%	0.1%	-16.4%
Cc1ccc(-c2nnc(NC(=O)c3ccco3)s2)cc1	2.24µM*	·	·	2.24µM*	1.51µM*
c1ccc2c(N3CCCCC3)nc(N3CCCCC3)nc2c1	1.2%	-7.5%	-4.6%	4.1%	-0.7%
CC(=O)c1ccc(NC(=O)CN(C)S(=O)(=O)c2cc3c(cc2C)NC(=O)CO3)cc1	·	·	·	·	2.5%
COc1ccc2c(c1)OC/C(=C/c1cccs1)C2=O	?	·	·	?	0.426µM*
Cc1cc(C)cc(NC(=O)Nc2cccs2)c1	·	15.2%	·	·	9.53µM*
c1ccc(-c2csc(Nc3cccnc3)n2)cc1	?	·	-1.8%	2.82µM*	10.7µM*
CC(C)(C)N=C1NN=C(c2cc3ccccc3o2)CS1	0.631µM*	·	·	0.398µM*	1.9µM*
SMILES	NPC1 promoter act	SMN2 splice enh	KinaseGlo FLuc	Rab9 prom act	FLuc modulator
Cc1ccc2nc(CN3CCN(C(=O)Nc4ccc(F)cc4)CC3)oc2c1	·	·	·	·	-7.1%
O=C(CCS(=O)(=O)c1ccccc1)N1CCN(c2ccccc2F)CC1	1.78µM*	·	·	1.26µM*	10.7µM*
Nc1nncn1C(=O)CCCOc1ccc(Cl)cc1Cl	-3.2%	-1.6%	-1.9%	0.9%	9.53µM*
CC(=O)c1sc(NC(=O)c2ccc3c(c2)OCO3)nc1C	2.51µM*	·	·	3.55µM*	4.78µM*
CCCC1(C)Nc2ccccc2-c2nc3ccccc3n21 (centres undefined)	23.3%	-5.4%	-3.0%	?	19µM*
COc1ccc(/C=N/OCC(=O)Nc2ccc3c(c2)OCO3)c(OC)c1	-3.6%	-3.9%	6.7%	-2.2%	-3.2%
O=C(NCCc1c[nH]c2ccccc12)c1ccc(F)cc1F	?	·	·	?	12µM*
O=C(O)[C@@H](O)c1ccc(F)cc1	·	-9.3%[9.22 µM]	-5.6%[7.66 µM]	·	·
COc1cc(O)c(C(=O)/C=C/c2ccccc2)c(OC)c1	4.3%	-29.9%	-6.5%	15.5%	10.7µM*
CCOC(=O)c1ccc(NC(=O)CCC(=O)N2CCSc3ccccc32)cc1	·	·	·	·	-13.1%
O=[N+]([O-])c1ccc(O)c(Nc2ncnc3ccc(Br)cc23)c1	0.9%	·	·	-2.0%	?
CCCOC(=O)c1ccc(NC(=O)C2CC(=O)N(c3ccc(C)cc3)C2)cc1 (centres undefined)	·	·	·	·	-3.1%
COCC(=O)NCc1nc2cccnc2n1Cc1ccc(F)cc1	·	·	·	·	0.7%
O=C(CCC(=O)n1ncc2ccccc21)N1CCCCC1	0.8%	·	·	2.9%	?
Cc1ccc(NC(=O)n2ncc3c(C)cccc32)cc1F	?	·	·	0.794µM*	1.51µM*
O=C(NCCSc1ccccn1)c1ccc(Cl)cc1Cl	0.794µM*	3.16µM*	0.5%	1.12µM*	?
COc1ccccc1/C=C/C(=O)c1c2c(c(C)[nH]c1=O)CCCC2	0.1%	-54.2%	0.9%	-30.1%	-7.5%
Cc1ccc(NC(=O)Cn2cc(S(=O)(=O)Cc3ccc(F)cc3)c3ccccc32)cc1Cl	·	·	·	·	-14.4%
Cc1ccc(-c2cnc(-c3ccncc3)o2)cc1	?	22.4µM*	-1.5%	?	6.75µM*
O=C1c2ccccc2CCc2ccc(Br)cc21	-0.4%	·	·	-1.8%	?
O=C(Nc1ccccc1F)c1coc(=O)c(Br)c1	-0.5%	-3.4%	-0.8%	-0.1%	-18.6%
COCCCNC(=S)Nc1ccc(N2CCCCC2)cc1	10.9%	15.9%	-1.3%	13.0%	-5.9%
CC1=CC2=NC(=O)/C(=C/c3cccs3)C(=N)N2O1	-5.1%	·	·	-2.3%	-14.3%
COc1ccc(NC(=O)CN(C)C(=O)c2ccc(S(=O)(=O)Nc3ccccc3F)cc2)cc1	1.5%	·	·	-5.4%	13.5µM*
Cc1cc(C)cc(N=C2NC(=O)/C(=C/c3cccs3)S2)c1	0.8%	-22.3%	0.7%	-2.5%	-18.7%
O=C(Nc1ncc(Cc2cccc(Cl)c2)s1)C1CCCO1 (centres undefined)	?	23.2%	0.2%	?	19µM*
Cc1ccc(S(=O)(=O)N/N=C/c2ccc(O)c(O)c2)cc1[N+](=O)[O-]	-0.8%	-3.3%	-0.3%	1.4%	-31.1%
O=C(Nc1nc2ccccc2n1CCOc1ccccc1Cl)c1ccccc1	·	17.9%	·	·	4.78µM*
COc1ccc(/C=N/Nc2nc(N3CCCCC3)nc(N3CCCCC3)n2)cc1[N+](=O)[O-]	-1.6%	-8.6%	0.2%	-5.9%	-5.9%
CC(C)OCCOc1ccc2oc(-c3ccco3)cc(=O)c2c1	?	·	·	?	23.9µM*
